Several values for one entry are separate records, joined by “and”; a condition that tells them apart may be missing. Equal entries are not always repeated. The panel holds about 83,000 compounds, 20% with a hit somewhere; the sample as a whole holds those more often.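 Results are percent growth after 48 hours of single-concentration exposure. 100 means growth as in untreated cells, lower positive values show inhibition; negative values down to -100 show cell death.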 Activity calls are given as the source filed them. The calls were made as follows: active = growth percent below 10; inactive = the rest.
Tested on: HL-60(TB) leukemia
Experiment: NCI-60 one-dose screen, 48 h (100 = growth as untreated, 0 = no growth, -100 = all killed)
Conditions: 10 µM unless noted

| SMILES | growth |
| --- | --- |
| Clc1ccc(N/N=C/c2ccccn2)nc1 | -15.4% (active) |
| O=C1Cc2ccccc2C(=O)O1 | 89.1% (inactive) |
| C=C(C)[C@@H]1CC[C@]2(C(=O)NCC(=O)OC)CC[C@]3(C)[C@H](CC[C@@H]4[C@@]5(C)Cc6c([nH]c7ccccc67)C(C)(C)[C@@H]5CC[C@]43C)[C@@H]12 | 64.8% (inactive) |
| O=C(CSc1nc(-c2ccccc2)[nH]c1S(=O)(=O)c1ccccc1)NC1CC1 | 101% (inactive) |
| O=C(Nc1ccc(Cl)cc1)c1cc(-c2ccc(F)cc2)c2sc(=O)[nH]c2n1 | -30.6% (active) |
| O=C1C(SCCO)=C(SCCO)C(=O)N1c1ccc(-c2ccccc2)cc1 | -44.2% (active) |
| CC(=O)c1ccc(NC(=O)Nc2ccc(S(=O)(=O)Nc3ccc(Cl)nn3)cc2)cc1 | 109% (inactive) |
| COc1ccc(CN2C(=O)/C(=C\c3cc(OC)c(OC)c(OC)c3)c3ccccc32)cc1 | -16.2% (active) |
| O=C(O)COCC(=O)O | 102% (inactive) |
| CCOC(=O)c1ccncc1 | 97.3% (inactive) |
| Clc1ccc2c(c1)N(c1ncnc3ccc(-c4cnc5[nH]ncc5c4)cc13)CC2 | 34.5% (inactive) |
| CCNC(=S)NNC(=O)c1cc2ccc1CCc1ccc(cc1)CC2 | 100% (inactive) |
| CN1CCN(Cc2ccc(NC(=O)c3cnc(F)c(C#Cc4cnc(N)c5ncccc45)c3)cc2C(F)(F)F)CC1 | -9.84% (active) |
| COc1cc(C(=O)NNC(=O)c2ccc(NC(=O)CCl)cc2)cc(OC)c1OC | 77.9% (inactive) |
| CCOc1ccc2cc(-c3nn(CC4CCN(C)CC4)c4ncnc(N)c34)ccc2c1 | 96.7% (inactive) and 54.3% (inactive) |
| COc1ccc(-c2ccccc2)cc1C(=O)c1ccc(-c2ccccc2)cc1 | 71.4% (inactive) |
| O=C(O)C(Cc1ccc(OS(=O)(=O)Cc2ccccc2)cc1)NS(=O)(=O)Cc1ccccc1 (stereo not given) | 109% (inactive) and 82.6% (inactive) |
| O=C(Nc1ccc(OS(=O)(=O)c2ccccc2)cc1)C12CC3CC(CC(C3)C1)C2 | 37.3% (inactive) |
| Cc1nn(-c2ccccc2)c(Oc2ccccn2)c1-c1nc2ccccc2s1 | 85.3% (inactive) |
| O=C1N[C@H]2[C@H](CS[C@H]2CCCCC(=O)N(CCP(c2ccccc2)c2ccccc2)CCP(c2ccccc2)c2ccccc2)N1 | 72.8% (inactive) |

| SMILES | growth |
| --- | --- |
| Nc1c(Br)cc(Br)cc1-c1n[nH]c(=O)[nH]c1=O | 94.4% (inactive) |
| CCCCCCCCCCNCCSS(=O)(=O)O | 79% (inactive) |
| CC(=O)Oc1ccc(C(c2ccc(OC(C)=O)cc2)c2ccccn2)cc1 | 102% (inactive) |
| COc1ccc(-c2ccc(NC(=O)Nc3cccc(C(F)(F)F)c3)c(C)n2)cc1 | 49.7% (inactive) |
| O=C(Nc1ccc(F)cc1)c1ccccc1 | 97.5% (inactive) |
| CC(C)OC(=O)N1CCOCC1 | 116% (inactive) |
| N[C@H]1CN(C(=O)c2cc3cc(Br)c(F)c(F)c3[nH]2)C[C@@H]1O | 98.5% (inactive) |
| Cc1ccc(NCCN2CCCCC2)c2c(=O)c3ccccc3sc12 | 1.52% (active) |
| CC1(C)Cc2c(cn(Cc3ccccc3)c2-c2ccccc2)-c2oncc21 | 85.7% (inactive) |
| O=C(NCCCl)c1cc(Cl)cc(Cl)c1 | 95.5% (inactive) |
| COC(=O)[C@]1(C)CCC[C@]2(C)[C@H]3C[C@H]4C(C(C)C)=C[C@]3(CC[C@H]21)[C@@H]1C(=O)N(CCC#N)C(=O)[C@@H]14 | 44.4% (inactive) |
| CCCCCCCCCCCCCCCCC(C(=O)O)C(O)(CC(=O)O)C(=O)O (stereo not given) | 94.6% (inactive) and -8.25% (active) |
| CCOC(=O)C(N)Cc1cc(I)c(O)c(I)c1 (stereo not given) | 99.9% (inactive) and 132% (inactive) |
| C[C@H](NC(=O)[C@@H](C)N)[C@H](Oc1ccc2c(cnn2-c2ccc(F)cc2)c1)c1ccc2c(c1)OCCO2 | 25.8% (inactive) |
| CC(C)(C)c1nn(-c2ccccc2)c2c1C(=O)CSC(c1ccccc1Cl)N2 (stereo not given) | -2.32% (active) |
| Cc1cc(NC(=O)CSCC(=O)O)no1 | 88.9% (inactive) |
| CCc1cccc(CC)c1NC(=O)c1sc2nc3c(cc2c1N)CCCC3 | 41% (inactive) |
| CSc1ccc(SC2c3ccc(C)cc3Oc3nc(N)c(C#N)c(N)c32)cc1 (stereo not given) | -52% (active) |
| Cc1ccc(S(=O)(=O)Nc2ccc3cc([N+](=O)[O-])ccc3c2[N+](=O)[O-])cc1 | 83.3% (inactive) and 31% (inactive) |
| Cc1c2c(nn1C(=O)c1nn(-c3ccc(Cl)cc3)cc1O)-c1ccccc1CC2 | -43.4% (active) |
